This is an account of results in PubChem BioAssay (NCATS).

A short description of assay [1]: S16 Schwann cell PMP22 intronic element firefly luciferase assay (AID 624032). Further: potency means the concentration at half of the fitted maximal effect; nearly all actives have a fitted effect of over 30% in size. The conditions noted are these: S16 rat Schwann cells, PMP22 element FLuc, 24 h; series mostly up to 57.5 µM. In outline: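 Rat S16 Schwann cells stably carrying firefly luciferase driven by a PMP22 intronic element, in 10% FBS, treated 24 h at 37 C. ONE-Glo luminescence normalized to PTC124 control and DMSO (0%); curves classed by r2, magnitude and activity.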

Assay [2] can be described thus: S16 Schwann cell PMP22 intronic element beta-lactamase assay (AID 624044; calls by dose curve;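 further: 0% = DMSO and -100% = potassium clavulanate positive control; nearly all actives have a fitted effect of over 15% in size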). The conditions noted are these: S16 rat Schwann cells, PMP22 element beta-lactamase FRET, 24 h; series mostly up to 38.3 µM. In short, it runs like this: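 Beta-lactamase reporter under a PMP22 intronic regulatory element in stable S16 rat Schwann cells; 24 h compound exposure. 460 nm blue signal normalized between DMSO (0%) and potassium clavulanate, with 535 nm FRET tracking viability; curves classed by r2 and response.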

Assay [3] deals with Pyruvate kinase (Leishmania mexicana) (UniProt Q27686). As to the kind of experiment: qHTS Validation Assay for Activators of Leishmania Mexicana Pyruvate Kinase (AID 959). The following applies: purified L. mexicana pyruvate kinase, enzyme activity; series mostly up to 57.5 µM. In short, it runs like this: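 Read-out: luminescence from PKLight stop/detection reagent, data normalized to DMSO. Reaction: 0.2 nM E451W LmPYK, 0.5 mM PEP, 0.1 mM ADP, pH 7.2, 1 h room temperature.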
For orientation: qHTS replaces the single test concentration by a dilution series.

For assay [4], the target named is Lysosomal acid glucosylceramidase (Homo sapiens) (UniProt P04062). As to the kind of experiment: Glucocerebrosidase-p2 (AID 348; in the data active means potency below about 10 µM; further: potency means the concentration at half of the fitted maximal effect). The following applies: purified GBA, blue fluorogenic substrate, 40 min. In short, it runs like this: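 Normal human glucocerebrosidase (0.2 nM) with blue fluorogenic substrate (80 uM final) in citrate/phosphate pH 5.9 with 10mM sodium taurocholate, 0.01% tween-20; 40 min RT, NaOH/glycine stop; fluorescence Ex 365/Em 440; AC50 from a titration from 0.6 nM upwards.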

Assay [5] can be described thus: Cell Viability - BJ (AID 421; calls by dose curve;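 further: potency means the concentration at half of the fitted maximal effect; cells exposed to compound for 40 hours at 37 °C before readout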). The conditions noted are these: BJ fibroblast viability, qHTS. In outline:
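Cytotoxicity as drop in intracellular ATP (CellTiter-Glo, 20 min RT) after 40 hr compound exposure of BJ fibroblasts at 37 °C. Titrations scaled between DMSO and 100 uM tamoxifen, Hill-fitted for AC50.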

Assay [6] is described as follows: Cell Viability - HepG2 (AID 433; calls by dose curve;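 further: potency means the concentration at half of the fitted maximal effect; cells exposed to compound for 40 hours; potency for ATP loss meaning cytotoxicity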). The following applies: qHTS. In short, it runs like this:
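Read-out is luciferase-based quantitation of cellular ATP as a measure of viable HepG2 cells after 40 h treatment at 37 °C. Signal decrease is scaled between DMSO-only and 100 uM tamoxifen controls, with AC50 fitted by the Hill equation.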

The nature of assay [7]: Cell Viability - MRC5 (AID 434; calls by dose curve;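 further: potency means the concentration at half of the fitted maximal effect; cells exposed to compound for 40 hours at 37 °C; potency reflects cytotoxicity seen as loss of intracellular ATP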). The following applies: MRC5 lung fibroblast viability, qHTS. In short, it runs like this: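 ATP luminescence read-out (CellTiter-Glo, 20 min RT) after 40 hr, 37 °C compound exposure of 1500 MRC5 cells/well. Data normalized to DMSO (basal) and 100 uM tamoxifen (100% inhibition); AC50 from standard Hill equation.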
Assay [8] is described as follows: Cell Viability - N2a (AID 540).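 Further: cells exposed to compound for 40 h at 37 °C; plate controls were DMSO alone for no effect and tamoxifen control for full effect; nearly all actives have a fitted effect of over 45% in size.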 The following applies: N2a mouse neuroblastoma cell viability; at 92.2 µM (top of the series). In outline: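 Cytotoxicity was scored as loss of cellular ATP in N2a cells, a mouse neuroblastoma line. Compounds are applied in a qHTS concentration series for 40 hr at 37 °C.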
Assay [9] can be described thus: Cell Viability - NIH 3T3 (AID 541).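 Further: cells exposed to compound for 40 hours; plate controls were DMSO alone for no effect and tamoxifen positive control for full effect; nearly all actives have a fitted effect of over 25% in size.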 The conditions noted are these: NIH 3T3 cell viability, qHTS; at 92.2 µM (top of the series). In outline: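 Cells seeded at 1000/well, rested 5 hr at 37 °C, then dosed and incubated 40 hr at 37 °C. CellTiter-Glo added, 20 min room temperature, luminescence read. AC50 by Hill fit.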
The nature of assay [10]: Cell Viability - HUV-EC-C (AID 542).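 Further: cells exposed to compound for 40 hours; on the % scale 0 is the no-effect control and ±100 the full control effect; nearly all actives have a fitted effect of over 35% in size.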 The conditions noted are these: HUV-EC-C endothelial cell viability, qHTS; series mostly up to 92.2 µM. In outline:
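Cells were seeded at 1000 per well and incubated 5 hr at 37 °C before compound addition. After 40 hr at 37 °C, CellTiter-Glo reagent was added for 20 min and luminescence read. AC50 values came from Hill-equation modelling.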

A short description of assay [11]: Cell Viability - Renal Proximal Tubule (AID 545).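 Further: cells exposed to compound for 40 hours; 0% = DMSO only and -100% = 100 µM tamoxifen; nearly all actives have a fitted effect of over 40% in size.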 The conditions noted are these: renal proximal tubule cells viability; series mostly up to 91.7 µM. In short, it runs like this:
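Luminescent ATP signal (CellTiter-Glo) served as the viability read-out after 40 hr compound exposure of freshly isolated rat proximal tubule cells at 37 °C. Concentration-dependent ATP loss was fitted with the Hill equation to give AC50.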

Assay [12] can be described thus: Cell Viability - Mesenchymal (AID 546).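 Further: cells exposed to compound for 40 hours before reading; 0% = DMSO only and -100% = 100 µM tamoxifen.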 The following applies: mesenchymal cells viability, qHTS; series mostly up to 91.7 µM. In short, it runs like this: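 Human renal mesenchymal cells (glomerulus-derived), 1000 cells/well, 5 hr 37 °C pre-incubation; compound 40 hr, 37 °C; CellTiter-Glo, 20 min RT; luminescence; AC50 via Hill equation.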
The target in assay [13] is Estrogen receptor (Homo sapiens) (UniProt P03372). As to the kind of experiment: qHTS assay for small molecule antagonists of estrogen receptor alpha signaling (AID 588513; active means well fitted curve in the direction sought with a large enough effect in the signal ratio, with a control signal flat, not every such curve was filed as active; inconclusive means small, poorly fitted or top-dose-only effect, or effect the other way, or a change in a side signal; inactive means no such curve, though single readings can be large or run the other way; the % refers to the signal ratio; further: potency means the concentration at half of the fitted maximal effect). The following applies: ER-alpha-UAS-bla HEK293, beta-lactamase ratio, antagonist mode; series mostly up to 76.9 µM. In outline: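 Fluorescence from CCF4 substrate after 2 h at room temperature gave reporter activity; cells had been exposed to compound and 0.5nM 17-beta-estradiol for 18 h at 37 C. Hill-equation fitting yielded IC50 and maximal response.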

Assay [14] concerns the target Androgen receptor (Homo sapiens) (UniProt P10275). As to the kind of experiment: qHTS assay for small molecule agonists of androgen receptor signaling (AID 588515; active means well fitted curve in the direction sought with a large enough effect in the signal ratio, with a control signal flat; inconclusive means small, poorly fitted or top-dose-only effect, or effect the other way, or a change in a side signal; inactive means no such curve, though single readings can be large or run the other way; the % refers to the signal ratio; further: on the % scale 0 is the no-effect control and ±100 the full control effect). The following applies: AR-UAS-bla HEK293, beta-lactamase ratio, agonist 16 h; stronger effect = higher value. In short, it runs like this:
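Stimulation of an AR-responsive β-lactamase reporter in GripTite HEK293 cells was measured after 16 h compound exposure at 37 °C, via CCF4 fluorescence after 2 h RT. EC50 from Hill fits, normalized to R1881 at 30 nM.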

Assay [15] has the same target. Kind of assay: qHTS assay for small molecule antagonists of androgen receptor signaling (AID 588516; active means well fitted curve in the direction sought with a large enough effect in the signal ratio, with a control signal flat, not every such curve was filed as active; inconclusive means small, poorly fitted or top-dose-only effect, or effect the other way, or a change in a side signal; inactive means no such curve, though single readings can be large or run the other way; the % refers to the signal ratio; further: on the % scale 0 is the no-effect control and ±100 the full control effect). The following applies: AR-UAS-bla HEK293, beta-lactamase ratio, antagonist mode, 16 h; series mostly up to 76.8 µM. In short, it runs like this:
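Cells were plated and incubated 5 h, compounds added in titration, then R1881 (10 nM final) as agonist. After 16 h at 37 C, CCF4 substrate was loaded for 2 h at room temperature and fluorescence measured.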

The target in assay [16] is Glucocorticoid receptor (Homo sapiens) (UniProt P04150). As to the kind of experiment: qHTS assay for small molecule agonists of glucocorticoid receptor signaling (AID 588532; active means well fitted curve in the direction sought with a large enough effect in the signal ratio, with a control signal flat; inconclusive means small, poorly fitted or top-dose-only effect, or a change in a side signal; inactive means no such curve, though single readings can be large or run the other way; the % refers to the signal ratio;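 further: 100% = dexamethasone at 0.1 µM and 0% = DMSO only wells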). The following applies: HeLa MMTV-bla, beta-lactamase ratio, agonist, 18 h; stronger effect = higher value; percent of dexamethasone control, DMSO zero. In short, it runs like this: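 Cells were plated and rested 3-5 h at 37 C, compounds were added in titration and incubated 18 h, then CCF4 substrate was loaded for 2 h at RT before reading blue/green fluorescence. EC50 came from Hill-equation fitting.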

Assay [17] in a line: qHTS assay for small molecule antagonists of peroxisome proliferator-activated receptor delta signaling (AID 588535; active means well fitted inhibition curve with a large enough effect in the signal ratio, with a control signal flat, not every such curve was filed as active; inconclusive means small, poorly fitted or top-dose-only effect, or effect the other way, or a change in a side signal; inactive means no such curve, though single readings can be large or run the other way; the % refers to the signal ratio;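 on max response: cells co-treated with a PPAR-delta agonist as stimulator during compound exposure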). The conditions noted are these: HEK293T PPARd-UAS-bla, beta-lactamase FRET ratio, 18 h; 460 nm channel. In outline:
(§1)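 Fluorescence from CCF4-loaded GeneBLAzer PPAR-delta-UAS-bla HEK293T cells (2 hrs RT loading) quantified reporter inhibition after an 18 hr, 37 C compound exposure across a titration.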

In assay [18] the target is Peroxisome proliferator-activated receptor delta (Homo sapiens) (UniProt Q03181). The description is as above. The conditions noted are these: HEK293T PPARd-UAS-bla, beta-lactamase FRET ratio, 18 h; series mostly up to 76.7 µM. In short, it runs like this: as §1
Assay [19] deals with Vitamin D3 receptor (Homo sapiens) (UniProt P11473). As to the kind of experiment: qHTS assay for small molecule antagonists of vitamin D receptor signaling (AID 588541; calls by dose curve;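 further: receptor activated by calcitriol during compound treatment; on the % scale 0 is the no-effect control and ±100 the full control effect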). The conditions noted are these: HEK293T VDR-UAS-bla, beta-lactamase ratio, antagonist mode; series mostly up to 76.7 µM. In outline: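 VDR-UAS-bla HEK293T cells in 2% charcoal-stripped FBS were stimulated with 1-alpha,25-dihydroxyvitamin D3 (3 nM final) plus compound for 16 h at 37 C. The beta-lactamase CCF4 readout was normalized to 50 nM agonist and DMSO, and Hill fits gave IC50.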

Assay [20] addresses Thyroid hormone receptor beta (Homo sapiens) (UniProt P10828). As to the kind of experiment: qHTS assay for small molecule agonists of thyroid hormone receptor beta signaling (AID 588545; calls by dose curve;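 further: 0% = DMSO only and 100% = 10 nM T3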). The following applies: TR-UAS-bla GripTite HEK 293, beta-lactamase ratio, agonist mode, 18 h; series mostly up to 76.7 µM. In short, it runs like this:
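Efficacy and EC50 values derive from Hill fits of qHTS titration data, normalized to 10 nM T3 and DMSO-only wells. HEK 293 reporter cells were stimulated for 18 hrs at 37 C, with beta-lactamase activity measured by CCF4 fluorescence.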

Several values for one entry are separate records, joined by “and”; a condition that tells them apart may be missing. Equal entries are not always repeated. Activity calls are given as the source filed them. Unless noted, the call rests on the fitted dose curve; in most records, active means well fitted curve in the direction sought with a large enough effect; inconclusive means small, poorly fitted or top-dose-only effect, or another doubt; inactive means no such curve, though single readings can be large; an effect the other way counts as inactive or inconclusive.

Chain of Androgen receptor (Homo sapiens) (P10275 whole entry, looked up): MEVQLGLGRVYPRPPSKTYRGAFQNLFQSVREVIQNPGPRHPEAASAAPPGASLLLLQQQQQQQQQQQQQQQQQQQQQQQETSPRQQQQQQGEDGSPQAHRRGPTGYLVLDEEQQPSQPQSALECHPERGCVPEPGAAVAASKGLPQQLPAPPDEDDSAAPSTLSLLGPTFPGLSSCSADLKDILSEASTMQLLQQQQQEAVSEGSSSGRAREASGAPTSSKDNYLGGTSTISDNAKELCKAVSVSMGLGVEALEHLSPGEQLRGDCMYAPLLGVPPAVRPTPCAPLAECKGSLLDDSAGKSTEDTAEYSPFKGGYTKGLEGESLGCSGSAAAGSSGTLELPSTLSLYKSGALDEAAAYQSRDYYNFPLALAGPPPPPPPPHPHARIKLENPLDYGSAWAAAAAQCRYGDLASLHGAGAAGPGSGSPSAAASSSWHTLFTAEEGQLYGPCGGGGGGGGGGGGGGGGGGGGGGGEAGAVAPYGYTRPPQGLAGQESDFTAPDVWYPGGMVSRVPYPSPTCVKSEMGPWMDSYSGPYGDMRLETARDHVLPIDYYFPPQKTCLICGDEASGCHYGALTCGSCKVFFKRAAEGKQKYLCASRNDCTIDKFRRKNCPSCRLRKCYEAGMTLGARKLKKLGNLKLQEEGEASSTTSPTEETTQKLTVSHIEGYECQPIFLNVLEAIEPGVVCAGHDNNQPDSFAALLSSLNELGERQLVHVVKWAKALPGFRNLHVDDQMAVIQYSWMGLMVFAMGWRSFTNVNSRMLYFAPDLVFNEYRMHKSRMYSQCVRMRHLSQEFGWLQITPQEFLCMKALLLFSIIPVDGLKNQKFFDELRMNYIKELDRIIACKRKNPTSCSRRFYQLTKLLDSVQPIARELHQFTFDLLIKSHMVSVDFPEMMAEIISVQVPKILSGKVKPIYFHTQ
Chain of Glucocorticoid receptor (Homo sapiens) (P04150 whole entry, looked up): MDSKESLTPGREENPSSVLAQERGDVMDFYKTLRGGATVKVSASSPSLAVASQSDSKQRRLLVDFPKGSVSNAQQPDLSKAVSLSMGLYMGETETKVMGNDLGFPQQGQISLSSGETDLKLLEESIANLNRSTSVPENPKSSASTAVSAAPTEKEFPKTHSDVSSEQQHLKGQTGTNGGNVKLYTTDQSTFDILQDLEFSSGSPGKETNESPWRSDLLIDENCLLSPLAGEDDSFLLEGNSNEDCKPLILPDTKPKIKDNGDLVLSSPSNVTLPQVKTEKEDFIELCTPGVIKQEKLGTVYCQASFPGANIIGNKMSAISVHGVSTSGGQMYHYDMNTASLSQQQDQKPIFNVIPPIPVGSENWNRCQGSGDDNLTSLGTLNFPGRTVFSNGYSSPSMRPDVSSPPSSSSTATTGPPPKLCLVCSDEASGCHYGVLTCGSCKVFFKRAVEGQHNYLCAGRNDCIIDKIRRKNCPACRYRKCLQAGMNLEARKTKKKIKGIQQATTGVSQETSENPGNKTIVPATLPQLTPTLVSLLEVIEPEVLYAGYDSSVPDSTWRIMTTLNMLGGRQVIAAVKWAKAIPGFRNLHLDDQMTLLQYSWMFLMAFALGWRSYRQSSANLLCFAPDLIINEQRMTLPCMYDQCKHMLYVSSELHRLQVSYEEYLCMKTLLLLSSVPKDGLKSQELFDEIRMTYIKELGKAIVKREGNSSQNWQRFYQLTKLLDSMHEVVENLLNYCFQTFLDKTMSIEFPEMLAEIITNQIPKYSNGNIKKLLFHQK
Chain of Thyroid hormone receptor beta (Homo sapiens) (P10828 whole entry, looked up): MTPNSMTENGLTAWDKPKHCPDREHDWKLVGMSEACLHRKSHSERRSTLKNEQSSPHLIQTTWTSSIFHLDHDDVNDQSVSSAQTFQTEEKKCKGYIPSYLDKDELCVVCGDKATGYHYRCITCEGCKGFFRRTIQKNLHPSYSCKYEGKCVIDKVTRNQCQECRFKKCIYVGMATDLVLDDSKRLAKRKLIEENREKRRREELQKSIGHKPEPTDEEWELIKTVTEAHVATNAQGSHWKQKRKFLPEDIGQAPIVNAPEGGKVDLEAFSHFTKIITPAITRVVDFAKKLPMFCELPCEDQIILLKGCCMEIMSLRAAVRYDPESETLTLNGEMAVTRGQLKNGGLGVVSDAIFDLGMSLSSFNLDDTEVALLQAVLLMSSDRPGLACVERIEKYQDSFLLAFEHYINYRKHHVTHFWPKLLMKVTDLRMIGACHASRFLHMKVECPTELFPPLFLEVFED
Chain of Pyruvate kinase (Leishmania mexicana) (Q27686 2-499 E452W): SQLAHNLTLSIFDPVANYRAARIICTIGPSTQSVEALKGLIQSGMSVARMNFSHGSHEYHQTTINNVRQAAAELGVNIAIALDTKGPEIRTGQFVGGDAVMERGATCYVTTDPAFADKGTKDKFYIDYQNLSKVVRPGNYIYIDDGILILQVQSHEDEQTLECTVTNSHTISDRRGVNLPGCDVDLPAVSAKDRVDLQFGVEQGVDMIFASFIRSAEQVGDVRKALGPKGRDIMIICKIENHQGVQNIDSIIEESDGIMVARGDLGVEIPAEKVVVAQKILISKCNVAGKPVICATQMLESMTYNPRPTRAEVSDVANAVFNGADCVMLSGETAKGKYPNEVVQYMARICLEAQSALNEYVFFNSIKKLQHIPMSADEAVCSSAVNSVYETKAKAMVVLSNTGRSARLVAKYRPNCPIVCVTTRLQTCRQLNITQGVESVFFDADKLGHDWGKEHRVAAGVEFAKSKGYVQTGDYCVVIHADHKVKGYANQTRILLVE
Chain of Lysosomal acid glucosylceramidase (Homo sapiens) (P04062 whole entry, looked up): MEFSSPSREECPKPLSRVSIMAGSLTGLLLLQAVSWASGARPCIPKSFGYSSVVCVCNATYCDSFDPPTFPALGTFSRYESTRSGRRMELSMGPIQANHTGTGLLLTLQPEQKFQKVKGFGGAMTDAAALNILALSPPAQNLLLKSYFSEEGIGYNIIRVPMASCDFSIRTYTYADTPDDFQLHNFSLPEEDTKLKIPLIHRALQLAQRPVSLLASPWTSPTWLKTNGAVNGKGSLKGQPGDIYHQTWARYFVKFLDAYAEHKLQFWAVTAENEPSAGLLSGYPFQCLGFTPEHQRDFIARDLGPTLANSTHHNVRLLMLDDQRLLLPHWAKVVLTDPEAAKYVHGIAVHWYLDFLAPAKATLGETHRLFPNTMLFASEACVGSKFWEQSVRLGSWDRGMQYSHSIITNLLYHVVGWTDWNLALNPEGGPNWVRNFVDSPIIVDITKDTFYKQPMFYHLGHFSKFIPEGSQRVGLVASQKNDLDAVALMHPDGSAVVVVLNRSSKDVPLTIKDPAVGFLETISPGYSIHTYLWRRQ
Chain of Vitamin D3 receptor (Homo sapiens) (P11473 whole entry, looked up): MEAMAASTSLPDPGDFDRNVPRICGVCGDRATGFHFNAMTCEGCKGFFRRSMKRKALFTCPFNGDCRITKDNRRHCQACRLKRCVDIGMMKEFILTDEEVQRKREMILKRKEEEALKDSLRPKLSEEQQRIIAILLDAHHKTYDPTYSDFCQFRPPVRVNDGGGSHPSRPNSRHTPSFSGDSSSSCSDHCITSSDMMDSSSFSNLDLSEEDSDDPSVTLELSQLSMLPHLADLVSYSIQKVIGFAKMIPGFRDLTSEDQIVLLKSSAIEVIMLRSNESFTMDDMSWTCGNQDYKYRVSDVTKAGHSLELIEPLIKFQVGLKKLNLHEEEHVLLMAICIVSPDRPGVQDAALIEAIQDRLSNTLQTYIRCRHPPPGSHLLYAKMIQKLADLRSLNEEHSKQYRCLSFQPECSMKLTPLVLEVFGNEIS
Chain of Estrogen receptor (Homo sapiens) (P03372 whole entry, looked up): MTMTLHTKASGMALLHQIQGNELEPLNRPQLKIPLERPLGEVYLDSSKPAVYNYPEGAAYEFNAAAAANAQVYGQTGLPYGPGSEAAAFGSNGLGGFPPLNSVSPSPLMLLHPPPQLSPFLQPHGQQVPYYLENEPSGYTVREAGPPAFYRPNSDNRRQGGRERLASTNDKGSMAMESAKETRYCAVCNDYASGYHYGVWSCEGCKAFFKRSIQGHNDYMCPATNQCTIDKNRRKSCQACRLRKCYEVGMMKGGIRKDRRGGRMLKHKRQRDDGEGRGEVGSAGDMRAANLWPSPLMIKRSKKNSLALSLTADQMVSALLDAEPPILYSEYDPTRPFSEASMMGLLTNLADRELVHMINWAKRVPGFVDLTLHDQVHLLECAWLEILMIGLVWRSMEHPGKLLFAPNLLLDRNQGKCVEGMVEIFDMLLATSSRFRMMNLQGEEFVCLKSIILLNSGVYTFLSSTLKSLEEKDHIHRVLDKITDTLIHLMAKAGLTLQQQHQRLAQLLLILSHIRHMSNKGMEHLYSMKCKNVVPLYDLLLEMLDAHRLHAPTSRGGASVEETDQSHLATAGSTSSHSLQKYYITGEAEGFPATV
Chain of Peroxisome proliferator-activated receptor delta (Homo sapiens) (Q03181 whole entry, looked up): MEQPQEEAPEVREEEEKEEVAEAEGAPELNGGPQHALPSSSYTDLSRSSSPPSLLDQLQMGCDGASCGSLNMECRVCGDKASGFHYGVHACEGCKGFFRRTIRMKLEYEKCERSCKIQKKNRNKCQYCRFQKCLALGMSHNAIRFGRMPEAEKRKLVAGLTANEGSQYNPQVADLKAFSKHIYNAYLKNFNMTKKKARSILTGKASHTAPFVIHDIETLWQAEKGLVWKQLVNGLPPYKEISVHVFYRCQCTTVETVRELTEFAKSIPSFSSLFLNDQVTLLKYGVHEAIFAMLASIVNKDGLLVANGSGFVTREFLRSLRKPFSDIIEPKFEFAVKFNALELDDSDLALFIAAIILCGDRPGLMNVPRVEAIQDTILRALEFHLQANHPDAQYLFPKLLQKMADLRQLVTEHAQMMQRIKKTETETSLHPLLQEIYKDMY

On to `CCN(CC)CCO[C@H]1CC[C@@]2(C)C(=CC[C@@H]3[C@H]2CC[C@]2(C)C(=O)CC[C@H]32)C1`, for which the Potency in assay [1] was 9.07 µM (active). Further, in [2], the Potency entry is “inactive”.

With `N#CC(C#N)=Cc1ccc([N+](=O)[O-])c(O)c1`, the Potency in assay [3] is 20 µM (active).

`O=C1C2CCN(CC2)C1(CO)CO`: the Potency in [4] is > 11.4 µM (inactive).

With `CC(C)(c1ccc(OCC2CO2)cc1)c1ccc(OCC2CO2)cc1` (stereo not given), the Potency is > 92 µM (inactive) in [5], > 92 µM (inactive) in assay [6], > 92 µM (inactive) in assay [7] and 31.6 µM [inconclusive] (active) in assay [13]. Further, the activity change, negative = cytotoxicity was -4.11% (inactive) in assay [8] and -5.07% (inactive) in assay [9]. In addition, the molecule was classed as inactive in [10], in [11], in [12], in assay [15], in assay [18] and in assay [19]. For the same molecule, the activation is 11.4% (inactive) and -15.4% (inactive) in assay [14]; -1.68% (inactive) and 2.51% (inactive) in assay [16]. In assay [17], the max response turned out to be 35.6%. Also, the Potency result in assay [20] was “inactive”.
